Compound activity from PubChem BioAssay.
hERG WT inh – KCNH2 (human, wildtype) channel inhibition | U2OS, BacMam KCNH2, thallium flux FluxOr; hits give low values | AID 720551 | activity change, % at 1.84 µM | 0.37% of 340,000 active;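 active means maximum activity change below -70%; inconclusive means maximum activity change between -70% and -50%; inactive means maximum activity change above -50%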; further: on the % scale 0 is the no-effect control and ±100 the full control effect
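U2OS cells were transduced with wild-type KCNH2 virus (2.03 x 10^8 / mL) for 4 h at room temperature, then cultured overnight at 37 C. Thallium flux was read with FluxOr dye. Rate constants were normalized to DMSO controls.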
gsp agonist – agonists of gsp mutant (McCune-Albright syndrome). Potency, µM (series often up to 76.9 µM), without a hit: at the highest dose activation (cAMP increase), hits mostly activators. gsp mutant cells, cAMP HTRF, 30 min. AID 624287. 0.13% of 340,000 active; active means well fitted activation curve with a large enough effect; inconclusive means small, poorly fitted or top-dose-only effect, or another doubt; inactive means no such curve, though single readings can be large or run the other way; cell line not stated here;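 further: phosphodiesterase inhibitor Ro 20-1724 added with compounds to block cAMP breakdown; potency means the concentration at half of the fitted maximal effect; nearly all actives have a fitted effect of over 60% in size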
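Cells stably selected in G418 were plated at 2000/well, grown 16-24 hr, then given compounds in DMSO with the PDE inhibitor […] (300 uM solution added) for 30 min at 37C; cAMP was read by HTRF.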
KCNH2 3.1 block – inhibitors of human KCNH2 3.1 potassium channel isoform; activity change, % (tested at about 1.8 µM); AID 720553; 0.95% of 340,000 active; U2OS KCNH2 3.1, thallium flux FluxOr; hits give low values;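 active means maximum activity change below -70%; inconclusive means maximum activity change from -70% to -50%; inactive means maximum activity change above -50%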;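 further: thallium influx rate constant from kinetic fluorescence after stimulation buffer; on the % scale 0 is the no-effect control and ±100 the full control effect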
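We transduce U2OS cells with the mutant 3.1 virus, culture them overnight, load FluxOr with Red40 quencher for 45 min, then add stimulation buffer and read kinetically for 2 min to derive a normalized rate constant.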
gsp antagonist – antagonists of gsp mutant (McCune-Albright syndrome) | AID 624288 | 0.4% of 340,000 active | gsp-mutant cells, cAMP HTRF, 30 min | Potency, µM (titrated, usually from 76.9 µM), without a hit: at the highest dose activity change, negative = inhibition, actives largely listed as inhibitors; calls by dose curve; cell line not stated here;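 further: intracellular cAMP measured with PDE inhibitor Ro 20-1724 present during compound exposure; potency means the concentration at half of the fitted maximal effect; on the % scale 0 is the no-effect control and ±100 the full control effect; nearly all actives have a fitted effect of over 65% in size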
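Measurement of cellular cAMP by homogeneous time-resolved fluorescence following a 30 min compound exposure at 37C. The PDE inhibitor […] was present throughout; the assay buffer was DPBS with 0.05% BSA and 0.005% Tween 20.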
pAkt inh – inhibitors of Akt phosphorylation; Neuro2A IGF-stimulated pAkt S473 HTRF, 20 min; hits give low values; activity change, % for hits at 50 µM; 0.32% of 360,000 active; AID 651550; in the data active means activity change below about -80%; inconclusive means mostly about -51% to -80%; further: on the % scale 0 is the no-effect control and ±100 the full control effect
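Neuro2A cells in DMEM with 0.5% FBS, overnight at 37 deg C, given compound at single 50 µM final, then IGF (6 nM final) for 20 min at 37 deg C. Lysed; phospho-Akt Ser473 by HTRF after 24 h, 665/615 ratio.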
Glioma ERSR ind – ER stress response induction in glioma; AID 602332; 0.02% of 420,000 active; Potency, µM, inactives show top-dose activation, actives largely listed as activators; U87-MG GRP78 promoter luciferase reporter, 16 h; active means well fitted activation curve with a large enough effect; inconclusive means small, poorly fitted or top-dose-only effect; inactive means no such curve, though single readings can be large or run the other way; further: potency means the concentration at half of the fitted maximal effect; series mostly up to about 76 µM; % of control where 0% means no effect; nearly all actives have a fitted effect of over 35% in size
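Stably transfected U87-MG glioma cells carrying a GRP78-based luciferase sensor; 16 h compound incubation. Luminescence end-point read 10 min after Bright-Glo addition at room temperature.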
Numbers without * were called inactive; ! = not active in a repeat; [ ] = remark or other dose. An excerpt weighted towards active compounds, which were near 1.6% of everything screened.

Screening O=c1c(-c2ccc(F)cc2)nc2cnc(N3CCOCC3)nc2n1C[C@H]1CCCO1 returned Glioma ERSR ind -1%.
For CCOc1ccc(C(=O)N2CCN(c3cccc(Cl)c3)CC2)cc1 the results were gsp agonist -1%, KCNH2 3.1 block -14, gsp antagonist -4%, pAkt inh inactive and Glioma ERSR ind 2%.
O=C(Nc1ccnn1C1CCN(CC2CC=CCC2)CC1)c1ccccc1Cl (stereo not given) was read as hERG WT inh 23, gsp agonist -2%, KCNH2 3.1 block -79*, gsp antagonist 9%, pAkt inh inactive and Glioma ERSR ind 0%.
`C=CCSC1=Nc2sccc2C2=NC(=O)CN12` gave hERG WT inh 3, gsp agonist 20µM*, KCNH2 3.1 block -22, gsp antagonist 15%, pAkt inh inactive and Glioma ERSR ind -1%.
`CC1CN(Cc2cccn2-c2ncccn2)Cc2cc(Cl)ccc2O1` (stereo not given) gave Glioma ERSR ind -3%.
`CCn1c2ccccc2c2nnc(SCC(=O)NCc3cccs3)nc21` gave hERG WT inh 10, gsp agonist 1%, KCNH2 3.1 block 6, gsp antagonist -3%, pAkt inh inactive and Glioma ERSR ind -1%.
Screening O=C(NC(Nc1ncc(S(=O)(=O)c2ccc([N+](=O)[O-])cc2)s1)(C(F)(F)F)C(F)(F)F)c1ccc(Cl)cc1 returned hERG WT inh -1, gsp agonist 4%[15.4 µM], KCNH2 3.1 block -7, gsp antagonist 35µM*, pAkt inh inactive and Glioma ERSR ind -2%.
Screening Cc1c(C(=O)NC(C)(C)C)sc2ncnc(NCCN(C)C)c12 returned Glioma ERSR ind -4%.
For Cc1[nH]ccc(=O)c1OCc1c(Cl)cccc1Cl the results were hERG WT inh -5, gsp agonist inconclusive, KCNH2 3.1 block 6, gsp antagonist 10%, pAkt inh -114%* and Glioma ERSR ind -2%.
Screening COc1cc(C(=O)Nc2nc3ccc4nc(C)sc4c3s2)cc(OC)c1OC returned hERG WT inh 1, gsp agonist inconclusive, KCNH2 3.1 block -7, gsp antagonist 7% and Glioma ERSR ind -2%.
COCCn1nnnc1C(c1ccc2ncccc2c1)N1CCc2ccccc21 (stereo not given) was read as hERG WT inh 15, gsp agonist -35%, KCNH2 3.1 block 7, gsp antagonist -9%, pAkt inh inactive and Glioma ERSR ind -4%.
Screening COc1ccc(/C=N\NC(=O)c2cc(O)c(O)c(O)c2)cc1CN1CCN(c2ccc(F)cc2)CC1 returned hERG WT inh -6, gsp agonist 16%, KCNH2 3.1 block -13, gsp antagonist -2%, pAkt inh inactive and Glioma ERSR ind -2%.
Screening CCCc1cc(=O)oc2cc(OCc3cc(OC)c(OC)c(OC)c3)c(Cl)cc12 returned hERG WT inh -2, gsp agonist inconclusive, KCNH2 3.1 block 13, gsp antagonist -26%, pAkt inh inactive and Glioma ERSR ind -5%.
For CC(C)N(C)C1CCN(C(=O)Nc2ccc(Cl)cc2)CC1 the results were hERG WT inh 18, gsp agonist -4%, KCNH2 3.1 block -198*, gsp antagonist 6%, pAkt inh inactive and Glioma ERSR ind -6%.
CC1CN(C(=O)COC(=O)/C=C/c2cccc([N+](=O)[O-])c2)CC(C)O1 (stereo not given) was read as hERG WT inh -14, gsp agonist 17%, KCNH2 3.1 block -1, gsp antagonist 3%, pAkt inh inactive and Glioma ERSR ind -3%.
COC(=O)c1c(NC(=O)/C=C/c2ccc3c(c2)OCO3)sc(C)c1C was read as hERG WT inh -72*, gsp agonist 29%, KCNH2 3.1 block -5, gsp antagonist 0%, pAkt inh inactive and Glioma ERSR ind -4%.
c1ccc2c(CCc3c[nH]c4ccccc34)ccnc2c1 was read as Glioma ERSR ind -5%.
Screening CN1CCN(C(=O)/C(=C/c2ccc(F)cc2)NC(=O)c2ccccc2)CC1 returned hERG WT inh -23, gsp agonist 12%[15.4 µM], KCNH2 3.1 block -91*, gsp antagonist 2%, pAkt inh inactive and Glioma ERSR ind -2%.
For CCS(=O)(=O)c1nc(S(=O)(=O)c2ccc(Cl)cc2)c(N2CCCC2)s1 the results were hERG WT inh -1, gsp agonist 13µM*, KCNH2 3.1 block 9, gsp antagonist -15% and Glioma ERSR ind -3%.
Screening CC(/C=C\c1cccnc1)=C/C(=O)O returned hERG WT inh -1, gsp agonist -1%, KCNH2 3.1 block -77*!, gsp antagonist 3%, pAkt inh inactive and Glioma ERSR ind -2%.
`OC1(c2cccc(C(F)(F)F)c2)CCN(c2ncnc3c2[nH]c2ccc(F)cc23)CC1` gave hERG WT inh 10, gsp agonist -27%, KCNH2 3.1 block -8, gsp antagonist 25µM*, pAkt inh inactive and Glioma ERSR ind -18%.
COc1ccc(OC)c(/C(O)=C/C(=O)C(=O)Nc2cc(C)cc(C)c2)c1 was read as hERG WT inh -4, gsp agonist -33%, KCNH2 3.1 block -15, gsp antagonist -17%, pAkt inh -106%* and Glioma ERSR ind 0%.
COc1ccc(/C=N/NC(=O)c2cc(C)oc2C)cc1OCc1ccccc1 was read as hERG WT inh -10, gsp agonist 7%, KCNH2 3.1 block 2, gsp antagonist 13µM*, pAkt inh inactive and Glioma ERSR ind -2%.
O=C(C[n+]1cccc2cc(Cl)ccc21)c1cccc([N+](=O)[O-])c1 was read as Glioma ERSR ind -3%.
Screening C=CCOc1c(Br)cc(CNc2ccc(NC(=O)CCC)cc2)cc1OCC returned hERG WT inh -13, gsp agonist -22%, KCNH2 3.1 block -7, gsp antagonist -11%, pAkt inh -100%* and Glioma ERSR ind -7%.
Screening Clc1ccc2nc(C3CCN(Cc4ccccc4)CC3)[nH]c2c1 returned hERG WT inh 4, gsp agonist -23%, KCNH2 3.1 block inconclusive, gsp antagonist 6%, pAkt inh inactive and Glioma ERSR ind -3%.
For CCOC(=O)CNC(=O)CSc1nc(-c2ccccc2)ns1 the results were hERG WT inh 18, gsp agonist -16%[15.4 µM], KCNH2 3.1 block -15, gsp antagonist -1%, pAkt inh inactive and Glioma ERSR ind 10%.
`COc1ccc(N2CCN(C(=O)c3cc(-c4ccc(F)cc4)[nH]c3C)CC2)cc1` gave hERG WT inh -88*, gsp agonist -4%, KCNH2 3.1 block -83*, gsp antagonist inconclusive, pAkt inh inactive and Glioma ERSR ind -7%.
CCN1C(=O)[C@H]2[C@@H](c3ccc(C)cc3)N3C(=O)N(c4cccc(Br)c4)C(=O)[C@@]3(C)[C@H]2C1=O was read as hERG WT inh -12, gsp agonist 15%, KCNH2 3.1 block -80*, gsp antagonist -2%, pAkt inh inactive and Glioma ERSR ind 1%.
For CC(C)(C)n1ncc2c(=O)n(Cc3cccc(-c4cccs4)c3)cnc21 the results were Glioma ERSR ind -2%.
